The source of these data is PubChem BioAssay (NCI).

Assay [1] can be described thus: NCI Yeast Anticancer Drug Screen. Data for the rad50 strain (AID 155).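 Further: 0% = growth of vehicle-only cultures of the same strain.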 To be noted: S. cerevisiae rad50 strain growth inhibition; at 50.0 µM; active compounds read high. Put shortly:
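Vehicle-treated cultures provide the reference for the growth inhibition reported for compound-exposed, repair-deficient yeast.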

Assay [2] is described as follows: NCI Yeast Anticancer Drug Screen. Data for the mec2-1 strain (AID 157). To be noted: S. cerevisiae mec2-1 strain, at 50.0 µM, active compounds read high. Put shortly: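 Cells of the genetically defined mec2-1 yeast strain are incubated with test compound. Inhibition of growth is calculated against vehicle-treated controls.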
A short description of assay [3]: NCI Yeast Anticancer Drug Screen. Data for the sgs1 mgt1 strain (AID 161).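 Further: 0% = growth of cultures given vehicle only.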 The following applies: S. cerevisiae sgs1 mgt1 strain, at 50.0 µM, active compounds read high. Put shortly:
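Mutant yeast exposed to compound; growth scored against vehicle-only wells.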

Assay [4] can be described thus: NCI Yeast Anticancer Drug Screen. Data for the cln2 rad14 strain (AID 165).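 Further: 0% = growth equal to vehicle treated cultures.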 To be noted: S. cerevisiae cln2 rad14 strain, at 50.0 µM, active compounds read high. Put shortly: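 The screen exposed genetically defined yeast (cln2 rad14) to test compounds and scored growth inhibition relative to vehicle-treated controls.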
A short description of assay [5]: NCI Yeast Anticancer Drug Screen. Data for the bub3 strain (AID 167). To be noted: S. cerevisiae bub3 mutant strain, at 50.0 µM, active compounds read high. Put shortly:
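Mutant yeast screening strain plus compound; vehicle-treated cultures serve as the 0% inhibition reference.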

Assay [6] can be described thus: NCI Yeast Anticancer Drug Screen. Data for the mlh1 rad18 strain (AID 175). The following applies: S. cerevisiae mlh1 rad18 strain growth inhibition; at 50.0 µM; active compounds read high. Put shortly:
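Compound-treated yeast growth, normalised to vehicle controls. Strain bears defined DNA repair mutations.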

This is part of a sample that, as a whole, favours compounds with a hit. Of some 79,000 tested, about 15% had one in any assay. Unmarked numbers belong to inactive results. Calls of active or inactive are those of the source. No stated cut-off is given here; in the data, active means growth inhibition above about 70%; inactive means the rest.

In the case of `COc1cc(/C=C/C(=O)Oc2ccccc2)ccc1C(=O)O/C=C/c1ccccc1`, the growth inhibition in assay [1] was 3.65%; in assay [2], -4.7%; in assay [3], 1.85%; in assay [4], 21.4%; in assay [5] it was -5.15%; in assay [6], 13.5%.

On to `N/C([S-])=N/N=c1\c(O)c(O)\c1=N/N=C(/N)[S-].[Cu+2]`, for which the growth inhibition in assay [1] is -8.6%; in assay [2], -6.6%; in assay [3], -7%; in assay [4], -2.7%; in assay [5] it was -10.3%; in assay [6] it was -12.7%.

`O=C1CSC(c2cccc(O)c2O)N1c1nncs1` (stereo not given): the growth inhibition is 1.35% in assay [1]; 0.25% in assay [2]; 1.85% in assay [3]; -6.9% in assay [4]; 5.9% in assay [5]; -5.35% in assay [6].

Regarding `CN(NC(=O)c1ccccc1)C(=O)c1ccccc1`, the growth inhibition in assay [1] is 15.6%; in assay [2], 7.4%; in assay [3], 11.6%; in assay [4], -15%; in assay [5] it was 6.05%; in assay [6] it was 3.75%.

In the case of `CN1C(=S)CSc2ccccc21`, the growth inhibition in assay [1] was -8.5%; in assay [2], -4%; in assay [3] it was -11.3%; in assay [4], 26%; in assay [5], -9.75%; in assay [6], 1.85%.

Regarding `O=C(CC(C(=O)c1ccsc1)c1cccs1)c1cccs1` (stereo not given), the growth inhibition is 50.9% in assay [1]; 14.2% in assay [2]; 57.3% in assay [3]; 36.4% in assay [4]; 59.6% in assay [5]; 33.8% in assay [6].

As for `C=CCNC(=O)/C=C/C(=O)O`, the growth inhibition in assay [1] was -8.15%; in assay [2], 6.85%; in assay [3] it was 0.35%; in assay [4], 4.45%; in assay [5], 12.5%; in assay [6], 6.15%.

For `COC1OC(CO)C(O)C(OC(C)=O)C1NC(=O)N(CCCl)N=O` (stereo not given), the growth inhibition in assay [1] was -4.9%; in assay [2] it was -13.4%; in assay [3], -6.2%; in assay [4], 7.4%; in assay [5] it was -7.65%; in assay [6], -8.75%.

For the molecule `COc1cc(OC)c2cnc(Cl)cc2c1`, the growth inhibition in assay [1] was 15.4%; in assay [2], -9.1%; in assay [3] it was -5.35%; in assay [4], -41.4%; in assay [5], -2.85%; in assay [6], 6.6%.

Turning to `O=C([O-])c1ccc2c(c1)-c1nc-2nc2[n-]c(nc3nc(nc4[n-]c(n1)c1ccc(C(=O)[O-])cc41)-c1ccc(C(=O)[O-])cc1-3)c1ccc(C(=O)[O-])cc21.[Gd+3].[K+]`, the growth inhibition in assay [1] was -12.8%; in assay [2], -11.1%; in assay [3], -11.8%; in assay [4], 23.6%; in assay [5] it was 18%; in assay [6] it was -12.1%.

In the case of `CCOP(C)(=O)/C(Cc1ccc(OC)c(OC)c1)=N\O` (stereo not given), the growth inhibition in assay [1] is -21.4%; in assay [2], -22.8%; in assay [3], -14.8%; in assay [4], 10.4%; in assay [5], 23%; in assay [6], -17.2%.

In the case of `S=C(Nc1ccc(N=Nc2ccccc2)cc1)SCc1ccc(Cl)cc1`, the growth inhibition was 28.4% in assay [1]; 3.6% in assay [2]; 20.6% in assay [3]; 13.1% in assay [4]; -2.75% in assay [5]; 14% in assay [6].

For the molecule `CN1CN(C(=O)N2CN(C)C(=O)N(C)C2)CN(C)C1=O`, the growth inhibition was -10.8% in assay [1]; -13.6% in assay [2]; -23.6% in assay [3]; 3.45% in assay [4]; -14.2% in assay [5]; -37.4% in assay [6].

Turning to `Cc1cccc(Cl)c1NC(=O)N(C)c1ccccc1`, the growth inhibition in assay [1] was 8.95%; in assay [2], -11.9%; in assay [3], 14.2%; in assay [4] it was 23.4%; in assay [5], 23.9%; in assay [6], 11.7%.

Consider `COc1ccc(S(=O)(=O)N/N=C/c2cc(I)cc([N+](=O)[O-])c2O)cc1OC`, for which the growth inhibition in assay [1] is 35%; in assay [2], 22.1%; in assay [3] it was 17.1%; in assay [4] it was 4.95%; in assay [5] it was -3.75%; in assay [6] it was 38%.

On to `COC(=O)C(C)c1cc2ccccc2[nH]1` (stereo not given), for which the growth inhibition in assay [1] was -8%; in assay [2], -8.65%; in assay [3], 0.9%; in assay [4] it was -11.4%; in assay [5], -46.7%; in assay [6] it was 0.75%.

With `COc1ccc(/C=C2\CCC(CNc3cc(C)on3)C2=O)cc1` (stereo not given), the growth inhibition was 21.5% in assay [1]; -14.6% in assay [2]; 17.1% in assay [3]; 37.1% in assay [4]; 29.1% in assay [5]; -19.4% in assay [6].

On to `CCOC(=O)N1C(c2ccccc2)N(c2ccccc2)C(c2ccccc2)N1C(=O)OCC` (stereo not given), for which the growth inhibition in assay [1] was 4.7%; in assay [2] it was 4.65%; in assay [3] it was 22.9%; in assay [4], 3.3%; in assay [5], -15.6%; in assay [6], 14.8%.

Turning to `CCCNc1nc(C)nc2[nH]c(Cc3ccccc3)c(C)c12`, the growth inhibition in assay [1] was 12.4%; in assay [2], 11.9%; in assay [3], 21.9%; in assay [4] it was 0.8%; in assay [5], 14.8%; in assay [6] it was 27.1%.

Consider `COc1cc2c(c3c1c(=O)c1ccccc1n3C)C=CC1(CCCCC1)O2`, for which the growth inhibition in assay [1] is -12.4%; in assay [2] it was -19.6%; in assay [3], 91% (active); in assay [4] it was 86.5% (active); in assay [5], 87.5% (active); in assay [6] it was -7.4%.
